# Pf Dd2 inh: P. falciparum Dd2 growth inhibitors, primary screen, SYBR Green fluorescence, single dose replicates | 72 h; hits give low values | activity change, % at 10 µM | hit rate 2.3% among 94,000; in the data active = activity change below about -80%; inconclusive = no clear call, values can overlap the other calls
# T cruzi growth-1: T. cruzi intracellular proliferation inhibitors, primary screen, cell-based, beta-gal Tulahuen parasites, NIH3T3 host, luminescence. T. cruzi beta-gal in NIH3T3, GalScreen luminescence, 90 h. inhibition, % at 8.34 µM. hit rate 5.9% among 77,000;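 active = mean inhibition above about 93%, with at least 55% of replicates each passing it, limit read from the data, passing the limit was not always enough; inconclusive = only one of those two conditions holds; inactive = neither condition holds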
# C diff HTS: C. difficile growth inhibitors, primary screen, HTS. Clostridium difficile clinical isolate growth, OD600, 24 h; hits give low values. growth activity, negative = inhibition, % at 16 µg/mL (by protocol). hit rate 0.25% among 86,000;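 active = mean growth activity at or below -80% and every replicate also at or below -80%; inconclusive = mean at or below -80% but some replicate above -80%; inactive = mean growth activity above -80%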
# T cruzi growth-2: T. cruzi intracellular proliferation inhibitors, confirmation, cell-based, NIH3T3 host, beta-gal parasite, luminescence, cherry-pick; shares compounds with T cruzi growth-1; T. cruzi beta-gal in NIH3T3, GalScreen luminescence, 90 h; inhibition, % at 8.35 µM; hit rate 72% among 5,600; AID 651739, 2012;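 active = mean replicate inhibition above about 95% and at least 55% of replicates individually reaching it, limit read from the data; inconclusive = only one of the two criteria is met; inactive = neither criterion is met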
# T cruzi growth-3: inhibitors of intracellular T. cruzi replication, confirmation, NIH3T3 host cells, beta-gal parasites, cherry-pick, set 2; shares compounds with T cruzi growth-1; T. cruzi beta-gal in NIH3T3, GalScreen luminescence, 90 h; inhibition, % at 2.09 µM; hit rate 21% among 5,600; AID 651740, 2012;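 active = mean inhibition above about 95%, with at least 55% of replicates also reaching it, limit read from the data; inconclusive = meets just one of the two conditions; inactive = meets neither condition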
# 3T3 cytotox: cytotoxicity in mouse NIH/3T3 fibroblasts, confirmation, cytotoxicity control for T. cruzi proliferation inhibitor project, cell-based, cherry-pick, single point; shares compounds with T cruzi growth-1; NIH/3T3 viability, CellTiter-Glo ATP luminescence, 90 h; cytotoxicity (signal decrease), % at 8.35 µM; hit rate 14% among 5,600; AID 651742, 2012;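 active = mean signal decrease across replicates above about 35% based on untreated-well scatter, with enough replicates individually passing, limit read from the data; inconclusive = no rule stated though some were filed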
# NIH3T3 tox 2: NIH/3T3 fibroblast cytotoxicity, confirmation, cytotoxicity control, cell-based, cherry-pick, single point, set 2 | hit rate 56% among 5,600 | inhibition, % at 24.9 µM | AID 651744, 2012 | NIH/3T3 viability, CellTiter-Glo ATP luminescence, 90 h | shares compounds with T cruzi growth-1;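 active = mean loss of cell viability signal at or above a set limit, and enough replicates individually reaching it; inconclusive = meets only the mean limit or only the replicate share; inactive = meets neither condition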
# Hits are given with their value; . = inactive; ? = inconclusive; / = not tested or not shown. Only some compounds are listed: those with a hit (about 6.7% of all), similar ones and a draw of the others.
SMILES,Pf Dd2 inh,T cruzi growth-1,C diff HTS,T cruzi growth-2,T cruzi growth-3,3T3 cytotox,NIH3T3 tox 2
CCCNC(=O)Nc1ccc2c(c1)OC[C@H](C)N(C(=O)C1CC1)C[C@@H](C)[C@H](OC)CN(C)C2=O,/,.,/,/,/,/,/
O=C(CN1CCOCC1)N[C@@H]1CC[C@@H](CCn2cc(C3CCCC3)nn2)O[C@H]1CO,.,/,.,/,/,/,/
COc1ccc(NC(=O)Nc2ccc3c(c2)C(=O)N([C@@H](C)CO)C[C@H](C)[C@H](CN(C)C(=O)Nc2ccc4c(c2)OCO4)OCCCC[C@H](C)O3)cc1,.,?,.,108,.,.,.
COc1ccc(-c2ccc3c(c2)O[C@H](CN(C)C(=O)Nc2ccccc2F)[C@H](C)CN([C@@H](C)CO)S3(=O)=O)cc1,.,95.9,.,105.1,.,.,72.0
Cc1ccccc1-c1ccc([C@H]2[C@H]3CN(C(=O)c4cccnc4)CCCCN3[C@H]2CO)cc1,.,.,.,/,/,/,/
C[C@H]1CN([C@@H](C)CO)S(=O)(=O)c2ccc(-c3cccc(C#N)c3)cc2O[C@H]1CN(C)C(=O)Nc1ccccc1F,.,116.6,.,103.2,.,37.3,63.9
C[C@@H]1CN([C@@H](C)CO)C(=O)Cc2cc(NS(=O)(=O)c3ccccc3)ccc2O[C@@H]1CN(C)Cc1ccc(C(=O)O)cc1,.,.,.,/,/,/,/
C[C@H]1CN([C@@H](C)CO)S(=O)(=O)c2ccc(C3=CCCCC3)cc2O[C@H]1CN(C)Cc1cncnc1,.,.,.,/,/,/,/
CCC(=O)N[C@H]1CC[C@@H](CCn2cc(CN(C)C)nn2)O[C@@H]1CO,.,/,.,/,/,/,/
CCC(=O)N(C)C[C@H]1Oc2cc(C#CC3CCCCC3)ccc2S(=O)(=O)N([C@@H](C)CO)C[C@H]1C,.,.,.,/,/,/,/
CN(C)CC(=O)Nc1ccc2c(c1)[C@@H]1C[C@@H](CC(=O)NCc3cccnc3)O[C@@H](CO)[C@@H]1O2,.,.,.,/,/,/,/
O=C(c1cccc(F)c1)N1CC[C@@H]2[C@H]1c1cc(C#Cc3cccc(F)c3)ccc1N[C@@H]2CO,.,103,.,104,.,.,106
CS(=O)(=O)Nc1ccc2c(c1)[C@@H]1C[C@@H](CC(=O)NCc3ccc(Cl)cc3)O[C@H](CO)[C@@H]1O2,.,.,.,/,/,/,/
C[C@H]1CN([C@@H](C)CO)C(=O)c2cccc(NC(=O)C3CCOCC3)c2O[C@@H]1CN(C)S(=O)(=O)c1cccs1,.,.,.,/,/,/,/
CC(C)CC#Cc1ccc2c(c1)O[C@@H](CN(C)C(=O)c1cccc(F)c1)[C@H](C)CN([C@H](C)CO)S2(=O)=O,.,110,.,105,.,.,105
C[C@@H]1CN([C@H](C)CO)C(=O)c2cc(NC(=O)Nc3ccc(F)cc3)ccc2O[C@@H](C)CCCCO[C@H]1CN(C)S(=O)(=O)c1ccc(F)cc1,.,.,.,/,/,/,/
C[C@H]1CCCCO[C@H](CN(C)S(=O)(=O)c2ccc(F)cc2)[C@@H](C)CN([C@@H](C)CO)C(=O)c2cc(NC(=O)Nc3ccc4c(c3)OCO4)ccc2O1,.,.,.,/,/,/,/
CNC(=O)C[C@@H]1CC[C@@H]2[C@@H](COc3ccc(NC(=O)c4cc(C)on4)cc3C(=O)N2C)O1,.,.,.,/,/,/,/
C[C@H]1CN([C@@H](C)CO)S(=O)(=O)c2ccc(C#Cc3ccncc3)cc2O[C@H]1CN(C)C(=O)Nc1ccc2c(c1)OCO2,.,.,.,/,/,/,/
C[C@H]1CN([C@@H](C)CO)C(=O)c2cccc(NC(=O)CCCCCC(=O)Nc3ccccc3N)c2O[C@H]1CN(C)S(=O)(=O)c1ccccc1,.,/,.,/,/,/,/
CN(C)C(=O)c1cccc(-c2ccc3c(c2)[C@H]2[C@H](CCN2C(=O)C2CCCCC2)[C@@H](CO)N3)c1,.,.,.,/,/,/,/
C[C@H](CO)N1C[C@H](C)[C@H](CN(C)S(=O)(=O)c2ccc(C#N)cc2)Oc2ncc(-c3cccc(C(F)(F)F)c3)cc2C1=O,.,.,.,/,/,/,/
Cc1ccc(S(=O)(=O)N(C)C[C@H]2Oc3cc(C#Cc4ccccc4)ccc3S(=O)(=O)N([C@H](C)CO)C[C@H]2C)cc1,.,/,.,/,/,/,/
C[C@@H]1CCCCO[C@H](CN(C)Cc2ccc(C(F)(F)F)cc2)[C@@H](C)CN([C@@H](C)CO)C(=O)c2cc(NS(=O)(=O)c3cccs3)ccc2O1,.,112,.,.,112,.,106
O=C(C1CC1)N1CC(=O)N2[C@H](CO)[C@@H](c3ccc(Br)cc3)[C@H]2C1,.,/,.,/,/,/,/
SMILES,Pf Dd2 inh,T cruzi growth-1,C diff HTS,T cruzi growth-2,T cruzi growth-3,3T3 cytotox,NIH3T3 tox 2
C[C@H](CO)N1C[C@H](C)[C@H](CN(C)Cc2ccc(Cl)c(Cl)c2)Oc2c(NC(=O)Nc3ccc(C(F)(F)F)cc3)cccc2C1=O,.,128,.,105,101,.,98
CO[C@@H]1CN(C)C(=O)c2ccc(NC(=O)c3nc4ccccc4s3)cc2OC[C@H](C)N(Cc2ccncc2)C[C@H]1C,.,/,/,/,/,/,/
N#C[C@@H]1[C@H](c2ccc(-c3cccc(F)c3)cc2)[C@H](CO)N1S(=O)(=O)c1cccc(F)c1,.,101.5,.,106.8,.,.,54.1
COc1cccc(C#Cc2ccc3c(c2)O[C@H](CN(C)C)[C@H](C)CN([C@@H](C)CO)S3(=O)=O)c1,.,.,.,/,/,/,/
COc1ccc(C#Cc2ccc([C@H]3[C@@H](CO)N4CCCCN(S(=O)(=O)c5ccccc5)C[C@@H]34)cc2)cc1,.,103,.,103,.,.,.
C[C@@H]1CCCCO[C@@H](CN(C)C(=O)Nc2ccccc2)[C@H](C)CN([C@@H](C)CO)C(=O)c2cc(NC(=O)Nc3ccc(F)cc3)ccc2O1,.,97,/,114,.,.,.
COc1ccc(S(=O)(=O)Nc2ccc3c(c2)CC(=O)N([C@@H](C)CO)C[C@H](C)[C@H](CN(C)S(=O)(=O)c2ccccc2)O3)cc1,.,.,.,/,/,/,/
C[C@@H]1CCCCO[C@@H](CN(C)C(=O)C2CCCCC2)[C@H](C)CN([C@H](C)CO)C(=O)c2cc(NC(=O)Nc3ccc(F)cc3)ccc2O1,.,.,.,/,/,/,/
COc1ccc(CN(C)C[C@H]2OCCCC[C@H](C)Oc3ccc(NC(=O)C4CCCCC4)cc3C(=O)N([C@H](C)CO)C[C@@H]2C)cc1,.,.,.,/,/,/,/

# From PubChem
